G9a block: qHTS Assay for Inhibitors of Histone Lysine Methyltransferase G9a; Histone-lysine N-methyltransferase EHMT2 (Homo sapiens), Q96KQ7; AID 504332, 2011; G9a H3K9 monomethylation, AlphaScreen, 2 h; Potency, µM (doses to about 102 µM), inactives show top-dose activity, negative = inhibition, actives largely listed as inhibitors; actives 8.8% (n = 350,000); also: % is scaled to controls: 0 for no effect and ±100 for the full control effect; nearly all actives have a fitted effect of over 75% in size
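Using a bead-based AlphaScreen, monomethylated H3K9 product from 2 h room-temperature reactions (G9a 20 nM, peptide 500 nM, SAM 20 uM) was detected with 0.5 ug/mL rabbit anti-H3K9me1 antibody.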
HP1b chromo inh: HTS for Inhibitors of HP1-beta Chromodomain Interactions with Methylated Histone Tails. Chromobox protein homolog 1 (Homo sapiens), P83916. AlphaScreen HP1-beta / biotin-H3K9me3 peptide binding. Potency, µM (top dose mostly 114 µM), inactives show at the highest dose activity change, negative = inhibition, actives largely listed as inhibitors. actives 0.56% (n = 390,000); also: nearly all actives have a fitted effect of over 70% in size
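AlphaScreen: HP1-beta (50 nM) preformed 30 min with biotin-H3(1-18)K9me3 peptide (50 nM) in PBS pH 7.4, 0.01% Tween-20. Compound added for 30 min at RT, then streptavidin donor/nickel chelate acceptor beads (10 ug/mL) for 30 min.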
JMJD2A Tudor: qHTS Assay for Inhibitors of JMJD2A-Tudor Domain; Lysine-specific demethylase 4A (Homo sapiens), O75164; AlphaScreen JMJD2A-Tudor / H3K4me3 peptide binding; Potency, µM (highest dose often 114 µM), inactives show top-dose activity change, negative = inhibition, most hits filed as inhibitors; actives 4.4% (n = 390,000); also: % is scaled to controls: 0 for no effect and ±100 for the full control effect; nearly all actives have a fitted effect of over 50% in size
BAZ2B inh: qHTS Assay for Inhibitors of BAZ2B; actives 4.4% (n = 360,000); AlphaScreen BAZ2B-H3K14Ac peptide displacement; Bromodomain adjacent to zinc finger domain protein 2B (Homo sapiens), Q9UIF8; Potency, µM (highest dose often 114 µM), inactives show at the top dose activity change, negative = inhibition, actives largely listed as inhibitors; AID 504333, 2011; also: % is scaled to controls: 0 for no effect and ±100 for the full control effect; nearly all actives have a fitted effect of over 60% in size
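In this displacement format the biotinylated H3(5-23) peptide acetylated at Lys14 serves as ligand at 50 nM, with BAZ2B at 50 nM in PBS pH 7.4 containing 0.01% Tween-20. Donor and acceptor beads are 10 ug/mL final.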
Sfp inh: qHTS Assay for Inhibitors of Bacillus subtilis Sfp phosphopantetheinyl transferase (PPTase); Biochemical Sfp PPTase activity, qHTS; Potency, µM, without a hit: largest response in the series, negative = inhibition, most hits filed as inhibitors; AID 1490, 2009; 4'-phosphopantetheinyl transferase ffp (Bacillus subtilis), Q9F4F7; actives 3.5% (n = 310,000);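 also: the enzyme is Sfp with the accession as filed and its product quenches rhodamine fluorescence; 0% = enzyme reaction without inhibitor and -100% = no enzyme wells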
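With Hepes-Na pH 7.6 buffer containing 10 mM MgCl2, Sfp (15 nM) modified BHQ-2-YbbR (12.5 uM) using rhodamine-CoA (5 uM). Two reads 30 minutes apart at 525/598 nm yielded each well's rate.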
Numbers without * were called inactive; ? = inconclusive; nt = no result shown; [ ] = remark or other dose. Only some compounds are listed: those with a hit (about 12% of all), similar ones and a draw of the others. Calls follow the shape of the dose curve; as a rule, active = well fitted curve in the direction sought with a large enough effect; inconclusive = small, poorly fitted or top-dose-only effect, or another doubt; inactive = no such curve, though single readings can be large; an effect the other way counts as inactive or inconclusive. Potency is read from the fitted curve at half-maximal effect.

SMILES	G9a block	HP1b chromo inh	JMJD2A Tudor	BAZ2B inh	Sfp inh
O=[N+]([O-])c1ccc2c(c1)nc1n2CCN(c2ccccc2)C1	13µM*	52%	-26%	?	-9%
Clc1ccc(CSc2nnc(-c3ccc4c(c3)OCO4)o2)cc1	4%[59 µM]	29%	-2%	57%	50µM*
OC(CNCCc1ccc(Cl)cc1)COc1ccc2ccccc2c1 (centres undefined)	-32%	0%	-28%	?	32µM*
S=c1nc(C2COc3ccccc3O2)[nH][nH]1 (centres undefined)	3.5µM*	8%	1.8µM*	?	22µM*
Cc1ccc(C(=O)NCCCNC(=O)c2ccccc2F)cn1	5%	15%	-14%	0%	7%
Cc1c2c(=O)n(-c3nc4ccccc4s3)nc-2cc(O)n1Cc1ccccc1	nt	18%	-27%	40µM*	-27%
CSc1c[n+]2c(n1C)CCC2	?	6%	32µM*	13%	10%
O=C(CCN1CCOCC1)NCc1ccccc1	8%[0.501 µM]	3%	-16%	-23%	?
Cc1ccc(-c2ccc(CCC(=O)O)n2Cc2ccco2)cc1	50µM*	-6%	?	?	-18%
O=[N+]([O-])c1ccc(N/N=C/c2cccc(O)c2O)c(S(=O)(=O)N2CCOCC2)c1	35µM*	1%	-21%	?	-6%
COc1ccccc1N1CCN(C(=O)C2CCN(S(=O)(=O)c3cn(C)cn3)CC2)CC1	-4%[12.7 µM]	48%	8%	2%	nt
CCOC(=O)c1ccc(-c2ccc(/C=N/NC(=O)CN(c3cccc(C)c3)S(C)(=O)=O)o2)cc1	7.9µM*	26%	-19%	-35%	10%
COc1ccc(N/N=C(\C#N)C(=N)N2CCOCC2)cc1	28µM*	12%	-31%	-31%	-8%
O=C(Nc1ccc2c(c1)CCC2)Nc1ccc2c(c1)OCO2	?	31%	-27%	0%	-1%
Cc1ccc(N2CCN(C(=O)c3ccc(Nc4nc5ccccc5n5nnnc45)cc3)CC2)c(C)c1	-2%[59 µM]	35%	-9%	2%	nt
Cc1ccc(NC(=O)CN(C)CC(=O)Nc2cccc(F)c2)cc1S(=O)(=O)N1CCCCCC1	5.6µM*	?	18µM*	50µM*	-20%
CCc1nc(SCC(=O)Nc2ccc(Br)cn2)n[nH]1	1%	nt	nt	-15%	18%
Fc1cccc(NC(=S)N2CCn3cccc3C2c2cccnc2)c1 (centres undefined)	50µM*	-5%	-32%	?	2%
O=C(Nc1ccc(CN2CCCCC2)cc1)c1c(F)c(F)c(F)c(F)c1F	25%[12.7 µM]	4%	-9%	-16%	13%
CC(=O)C(C)Oc1ccc2c3c(c(=O)oc2c1)CCCCC3 (centres undefined)	-34%[12.7 µM]	33%	-2%	5%	71µM*
CN(CC(=O)N1CCN(Cc2ccccc2)CC1)S(=O)(=O)c1ccc(Br)cc1	-1%	16%	-11%	-24%	8%
CCCCCCCCCC(=O)O[C@H](CC(=O)O)C[N+](C)(C)C	nt	nt	nt	nt	-18%
COc1ccc(CNC(=O)Cn2cccc2C(=O)c2ccccc2)cc1	18%	29%	-6%	-11%	24%
C=CCNC(=O)/C=C/c1cccs1	8%	32%	10%	-10%	12%
COc1ccc(C(=O)NNC(=O)CN2CCN(c3nc(-c4ccccc4)cs3)CC2)cc1	11%	26%	-1%	10%	-23%
SMILES	G9a block	HP1b chromo inh	JMJD2A Tudor	BAZ2B inh	Sfp inh
COc1ccc(CC(=O)NCCc2sc(-c3ccc(Cl)cc3)nc2C)cc1OC	15%[59 µM]	17%[57 µM]	-23%	-7%	nt
Cc1cccc(CCNC(=O)C2CCCN(c3cnccn3)C2)c1 (centres undefined)	-6%	14%	-23%	?	-1%
COC(C(=O)N/N=C(\C)CC(=O)Nc1ccc(Cl)cc1C)c1ccccc1 (centres undefined)	-14%	33%	-13%	-3%	11%
COCCCNCCCCSc1ccc(Cl)cc1	3.5µM*	?	10µM*	?	-8%
CCOC(=O)C(CCc1ccccc1)NC(C)C(=O)N1Cc2ccccc2CC1C(=O)O (centres undefined)	-3%[2.33 µM]	nt	nt	nt	-11%
C#CCCCO/N=C1/C[C@@H](O)[C@@H](O)[C@@H]2[C@@H]3C(=O)N(Cc4ccccc4)C(=O)[C@H]3CC[C@@H]12	nt	nt	nt	nt	17%
Cc1ccc(CNc2oc(-c3ccco3)nc2S(=O)(=O)c2ccccc2)cc1	11µM*	2%	-19%	-31%	5%
COc1cc2c(C(=O)NCc3ccc(C)o3)cn(CC(C)C)c(=O)c2cc1OC	45µM*	10%	-21%	4%[57.1 µM]	45µM*
Cc1[nH]c2c(ccc3ccccc32)c1C1C(CCN)C1(C)C (centres undefined)	-44%[59 µM]	-7%	56µM*	56µM*	-4%
CC(OC(=O)CCc1nc2ccccc2[nH]c1=O)c1ccccc1 (centres undefined)	5%	0%	-24%	-11%	-3%
Cc1nn(-c2nnc(NCc3ccccc3)nn2)c(C)c1Br	13µM*	?	50µM*	35µM*	-4%
COc1ccc(C)cc1NCc1nnc2n1CCCCC2	?	17%[57 µM]	-15%	-10%	nt
Cc1ccc(NC(=O)COC(=O)C2CC3C=CC2C3)cc1S(=O)(=O)N1CCCCC1 (centres undefined)	14%[59 µM]	9%	56µM*	8%	1%
COc1cc(O)c2c(=O)c(O)c(-c3ccc(O)c(O)c3)oc2c1	nt	nt	nt	nt	-16%
O=C(CSc1ccc2c(c1)OCCO2)Nc1ccc(Cl)cn1	10%[59 µM]	50%	5%	34%	5%
Cc1ncc(CO)c2c1Oc1nc(-c3ccccc3)nc(SCC(=O)N3CCCCC3)c1C2	40µM*	-4%	?	-23%	-15%
COc1ccc(CNCCCSc2nnnn2-c2ccccc2)cc1	-8%[59 µM]	53%	-15%	-8%	nt
C=COCC1CN2C(CCC(C)C2c2ccc(Br)cc2)C(=O)O1 (centres undefined)	nt	nt	nt	nt	7%
Cc1ccc(/C=C/c2nc3ccccc3[nH]2)o1	11µM*	?	50µM*	-34%	5µM*

Assay outcomes as filed in PubChem.
